Data: paper PMC7862700, “An all-to-all approach to the identification of sequence-specific readers for epigenetic DNA modifications on cytosine”

Assays:
Assay in all cases: DAPPL (digital affinity profiling via proximity ligation, sequencing); 10 mM Tris-HCl pH 7.5, 50 mM NaCl, 1 mM DTT, 4% glycerol, room temperature, 30 min; GST-TFs on glutathione beads, 16-mer random dsDNA library, 0.1% formaldehyde crosslink after washing; high values mean tight binding
[1] = biological target: T1, FLI1 (Homo sapiens, UniProt Q01543 1-452); settings: protein: recombinant; tags: N-terminal GST; dsDNA, one strand shown
T1 sequence: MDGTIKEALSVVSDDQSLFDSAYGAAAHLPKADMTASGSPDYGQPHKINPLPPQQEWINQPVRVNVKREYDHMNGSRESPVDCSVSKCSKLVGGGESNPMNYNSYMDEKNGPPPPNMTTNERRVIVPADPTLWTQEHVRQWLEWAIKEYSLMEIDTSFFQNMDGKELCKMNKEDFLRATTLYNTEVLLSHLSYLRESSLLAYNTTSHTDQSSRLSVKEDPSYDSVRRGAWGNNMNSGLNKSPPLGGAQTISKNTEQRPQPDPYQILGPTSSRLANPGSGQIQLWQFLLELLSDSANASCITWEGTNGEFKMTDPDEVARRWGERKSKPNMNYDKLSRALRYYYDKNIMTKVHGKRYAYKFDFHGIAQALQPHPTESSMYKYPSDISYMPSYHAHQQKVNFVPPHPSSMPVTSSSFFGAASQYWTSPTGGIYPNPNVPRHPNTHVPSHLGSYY
Outline: (§1)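 GST fusions of human transcription factors were expressed in yeast and captured with glutathione beads. Once given DNA barcodes and pooled alongside a tag-only sample, they were incubated for 30 min at room temperature with 200 nmole of a random double-stranded 16-mer DNA library in Tris/NaCl/DTT/glycerol buffer, then washed, crosslinked (0.1% formaldehyde), proximity-ligated, PCR-amplified and sequenced on an Illumina NextSeq500. The binding signal of each hexamer is its read frequency for a factor divided by its frequency for the tag-only sample.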

[2] = biological target: T2, ELK1 (Homo sapiens, UniProt P19419 1-428); settings: protein: recombinant; tags: N-terminal GST; dsDNA, one strand shown
T2 sequence: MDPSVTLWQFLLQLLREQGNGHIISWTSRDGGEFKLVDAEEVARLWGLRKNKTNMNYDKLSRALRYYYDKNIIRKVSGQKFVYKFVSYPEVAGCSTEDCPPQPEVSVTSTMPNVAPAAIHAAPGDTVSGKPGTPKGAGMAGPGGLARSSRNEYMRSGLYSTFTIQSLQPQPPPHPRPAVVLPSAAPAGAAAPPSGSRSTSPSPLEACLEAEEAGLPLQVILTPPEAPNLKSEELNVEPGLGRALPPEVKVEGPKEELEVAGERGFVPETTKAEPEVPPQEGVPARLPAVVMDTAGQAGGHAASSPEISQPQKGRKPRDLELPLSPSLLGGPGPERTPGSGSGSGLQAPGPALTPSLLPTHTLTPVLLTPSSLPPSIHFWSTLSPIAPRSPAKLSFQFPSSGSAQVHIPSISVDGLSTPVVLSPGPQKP
Outline: as §1

[3] = biological target: T3, GABPA (Homo sapiens, UniProt Q06546 1-454); settings: protein: recombinant; tags: N-terminal GST; dsDNA, one strand shown
T3 sequence: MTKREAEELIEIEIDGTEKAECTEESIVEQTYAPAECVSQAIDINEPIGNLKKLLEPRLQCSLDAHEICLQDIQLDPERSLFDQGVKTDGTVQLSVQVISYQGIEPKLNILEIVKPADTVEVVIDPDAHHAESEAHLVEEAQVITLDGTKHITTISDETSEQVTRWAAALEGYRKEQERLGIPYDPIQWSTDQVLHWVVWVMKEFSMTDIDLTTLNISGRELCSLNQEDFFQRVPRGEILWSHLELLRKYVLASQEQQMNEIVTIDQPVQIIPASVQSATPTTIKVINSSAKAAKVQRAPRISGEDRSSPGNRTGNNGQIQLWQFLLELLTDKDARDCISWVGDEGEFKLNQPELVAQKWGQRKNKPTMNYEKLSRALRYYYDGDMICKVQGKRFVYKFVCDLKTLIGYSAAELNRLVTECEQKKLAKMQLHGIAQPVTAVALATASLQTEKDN
Outline: as §1

[4] = biological target: T4, ERG (Homo sapiens, UniProt P11308 1-479); settings: protein: recombinant; tags: N-terminal GST; dsDNA, one strand shown
T4 sequence: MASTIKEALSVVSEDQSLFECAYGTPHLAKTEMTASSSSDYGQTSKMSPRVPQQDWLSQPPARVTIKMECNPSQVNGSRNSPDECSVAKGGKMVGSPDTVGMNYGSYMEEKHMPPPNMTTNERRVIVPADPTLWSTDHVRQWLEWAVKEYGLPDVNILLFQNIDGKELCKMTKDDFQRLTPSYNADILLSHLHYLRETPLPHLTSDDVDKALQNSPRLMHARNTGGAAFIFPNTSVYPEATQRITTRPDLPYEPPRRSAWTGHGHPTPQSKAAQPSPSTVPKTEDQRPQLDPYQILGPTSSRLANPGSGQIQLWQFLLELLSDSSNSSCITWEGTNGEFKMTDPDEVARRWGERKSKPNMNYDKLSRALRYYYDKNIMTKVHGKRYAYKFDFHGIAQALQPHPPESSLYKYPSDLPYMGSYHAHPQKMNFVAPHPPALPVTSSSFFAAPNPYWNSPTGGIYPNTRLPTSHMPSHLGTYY
Outline: as §1

[5] = biological target: ELF1 (Homo sapiens, UniProt P32519 1-619); settings: protein: recombinant; tags: N-terminal GST; dsDNA, one strand shown
Outline: as §1

[6] = biological target: T5, EHF (Homo sapiens, UniProt Q9NZC4 1-300); settings: protein: recombinant; tags: N-terminal GST; dsDNA, one strand shown
T5 sequence: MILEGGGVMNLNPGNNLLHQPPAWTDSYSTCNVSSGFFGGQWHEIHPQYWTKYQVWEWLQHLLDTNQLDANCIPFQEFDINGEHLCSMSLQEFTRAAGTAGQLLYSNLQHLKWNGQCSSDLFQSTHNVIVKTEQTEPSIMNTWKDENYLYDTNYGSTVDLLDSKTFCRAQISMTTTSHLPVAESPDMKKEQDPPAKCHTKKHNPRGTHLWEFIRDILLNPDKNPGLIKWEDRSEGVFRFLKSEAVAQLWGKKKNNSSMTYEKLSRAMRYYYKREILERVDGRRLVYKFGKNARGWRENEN
Outline: as §1

[7] = biological target: SPI1 (Homo sapiens, UniProt P17947 1-270); settings: protein: recombinant; tags: N-terminal GST; dsDNA, one strand shown
Outline: as §1

[8] = biological target: SPIB (Homo sapiens, UniProt Q01892 1-262); settings: protein: recombinant; tags: N-terminal GST; dsDNA, one strand shown
Outline: as §1

[9] = biological target: T6, ELK3 (Homo sapiens, UniProt P41970 1-407); settings: protein: recombinant; tags: N-terminal GST; dsDNA, one strand shown
T6 sequence: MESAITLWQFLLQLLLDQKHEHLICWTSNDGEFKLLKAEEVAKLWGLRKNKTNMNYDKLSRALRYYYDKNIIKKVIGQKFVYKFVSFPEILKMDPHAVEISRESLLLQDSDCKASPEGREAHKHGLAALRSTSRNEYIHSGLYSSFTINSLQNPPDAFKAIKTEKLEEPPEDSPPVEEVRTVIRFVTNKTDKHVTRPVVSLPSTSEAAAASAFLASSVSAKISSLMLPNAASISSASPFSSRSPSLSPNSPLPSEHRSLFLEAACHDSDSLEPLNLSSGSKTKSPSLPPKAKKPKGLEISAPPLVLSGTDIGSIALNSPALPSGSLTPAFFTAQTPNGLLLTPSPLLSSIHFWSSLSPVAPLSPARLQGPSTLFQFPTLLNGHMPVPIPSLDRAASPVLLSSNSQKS
Outline: as §1

[10] = biological target: T7, FEV (Homo sapiens, UniProt Q99581 1-238); settings: protein: recombinant; tags: N-terminal GST; dsDNA, one strand shown
T7 sequence: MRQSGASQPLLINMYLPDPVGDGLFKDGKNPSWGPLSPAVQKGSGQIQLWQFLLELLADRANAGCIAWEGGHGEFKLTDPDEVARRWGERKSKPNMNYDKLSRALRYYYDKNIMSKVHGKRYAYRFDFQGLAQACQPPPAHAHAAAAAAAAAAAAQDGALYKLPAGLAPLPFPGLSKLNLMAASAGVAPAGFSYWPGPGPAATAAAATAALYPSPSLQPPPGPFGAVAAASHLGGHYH
Outline: as §1

[11] = biological target: ETV5 (Homo sapiens, UniProt P41161 1-510); settings: protein: recombinant; tags: N-terminal GST; dsDNA, one strand shown
Outline: as §1

[12] = biological target: HSF1 (Homo sapiens, UniProt Q00613 1-529); settings: protein: recombinant; tags: N-terminal GST; chain copies: 3; dsDNA, one strand shown
Outline: as §1

[13] = biological target: T8, SPIC (Homo sapiens, UniProt Q8N5J4 1-248); settings: protein: recombinant; tags: N-terminal GST; dsDNA, one strand shown
T8 sequence: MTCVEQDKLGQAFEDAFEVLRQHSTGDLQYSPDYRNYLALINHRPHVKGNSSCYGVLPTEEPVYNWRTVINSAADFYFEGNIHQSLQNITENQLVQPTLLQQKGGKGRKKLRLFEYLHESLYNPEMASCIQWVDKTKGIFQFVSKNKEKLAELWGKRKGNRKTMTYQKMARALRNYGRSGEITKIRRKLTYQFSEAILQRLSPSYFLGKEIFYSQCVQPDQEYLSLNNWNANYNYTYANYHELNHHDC
Outline: as §1

[14] = biological target: ELF4 (Homo sapiens, UniProt Q99607 1-663); settings: protein: recombinant; tags: N-terminal GST; dsDNA, one strand shown
Outline: as §1

[15] = biological target: T9, ELK4 (Homo sapiens, UniProt P28324-2 1-405); settings: protein: recombinant; tags: N-terminal GST; dsDNA, one strand shown
T9 sequence: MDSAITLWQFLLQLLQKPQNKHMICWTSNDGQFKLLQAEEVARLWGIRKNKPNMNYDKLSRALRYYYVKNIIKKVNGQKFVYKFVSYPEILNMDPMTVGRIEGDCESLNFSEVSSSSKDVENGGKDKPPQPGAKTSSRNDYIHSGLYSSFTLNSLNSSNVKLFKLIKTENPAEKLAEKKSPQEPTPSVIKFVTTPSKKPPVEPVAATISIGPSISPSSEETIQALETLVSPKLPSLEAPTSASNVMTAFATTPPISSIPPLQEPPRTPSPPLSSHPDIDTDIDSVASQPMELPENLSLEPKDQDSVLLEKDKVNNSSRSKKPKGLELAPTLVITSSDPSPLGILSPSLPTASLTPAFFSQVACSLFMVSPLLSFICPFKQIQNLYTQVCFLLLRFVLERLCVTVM
Outline: as §1

[16] = biological target: T10, ETV2 (Homo sapiens, UniProt O00321 1-342); settings: protein: recombinant; tags: N-terminal GST; dsDNA, one strand shown
T10 sequence: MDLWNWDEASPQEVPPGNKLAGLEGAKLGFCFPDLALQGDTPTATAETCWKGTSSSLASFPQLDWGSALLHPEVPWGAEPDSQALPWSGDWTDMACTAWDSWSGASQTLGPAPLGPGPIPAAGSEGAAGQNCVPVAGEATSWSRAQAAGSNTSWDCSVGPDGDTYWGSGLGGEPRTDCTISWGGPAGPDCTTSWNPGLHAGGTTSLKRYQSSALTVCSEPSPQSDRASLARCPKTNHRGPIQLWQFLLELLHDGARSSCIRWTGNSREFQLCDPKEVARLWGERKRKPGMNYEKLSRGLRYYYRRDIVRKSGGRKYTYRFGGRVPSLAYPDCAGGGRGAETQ
Outline: as §1

[17] = biological target: T11, ELF3 (Homo sapiens, UniProt P78545 1-371); settings: protein: recombinant; tags: N-terminal GST; dsDNA, one strand shown
T11 sequence: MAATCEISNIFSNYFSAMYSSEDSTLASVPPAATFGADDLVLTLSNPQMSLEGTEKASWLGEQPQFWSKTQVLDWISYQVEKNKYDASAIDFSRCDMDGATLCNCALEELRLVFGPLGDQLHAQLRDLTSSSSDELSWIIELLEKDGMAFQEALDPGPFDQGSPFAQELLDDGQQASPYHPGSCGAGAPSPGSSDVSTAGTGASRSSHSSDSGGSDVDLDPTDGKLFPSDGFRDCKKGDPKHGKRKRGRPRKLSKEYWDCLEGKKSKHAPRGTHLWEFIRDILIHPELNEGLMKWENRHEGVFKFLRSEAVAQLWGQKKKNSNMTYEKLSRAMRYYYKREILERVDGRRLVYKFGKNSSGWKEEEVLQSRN
Outline: as §1

[18] = biological target: CRX (Homo sapiens, UniProt O43186 1-299); settings: protein: recombinant; tags: N-terminal GST; dsDNA, one strand shown
Outline: as §1

[19] = biological target: ETV1 (Homo sapiens, UniProt P50549 1-477); settings: protein: recombinant; tags: N-terminal GST; dsDNA, one strand shown
Outline: as §1

Chain of ELF1 (P32519 whole entry): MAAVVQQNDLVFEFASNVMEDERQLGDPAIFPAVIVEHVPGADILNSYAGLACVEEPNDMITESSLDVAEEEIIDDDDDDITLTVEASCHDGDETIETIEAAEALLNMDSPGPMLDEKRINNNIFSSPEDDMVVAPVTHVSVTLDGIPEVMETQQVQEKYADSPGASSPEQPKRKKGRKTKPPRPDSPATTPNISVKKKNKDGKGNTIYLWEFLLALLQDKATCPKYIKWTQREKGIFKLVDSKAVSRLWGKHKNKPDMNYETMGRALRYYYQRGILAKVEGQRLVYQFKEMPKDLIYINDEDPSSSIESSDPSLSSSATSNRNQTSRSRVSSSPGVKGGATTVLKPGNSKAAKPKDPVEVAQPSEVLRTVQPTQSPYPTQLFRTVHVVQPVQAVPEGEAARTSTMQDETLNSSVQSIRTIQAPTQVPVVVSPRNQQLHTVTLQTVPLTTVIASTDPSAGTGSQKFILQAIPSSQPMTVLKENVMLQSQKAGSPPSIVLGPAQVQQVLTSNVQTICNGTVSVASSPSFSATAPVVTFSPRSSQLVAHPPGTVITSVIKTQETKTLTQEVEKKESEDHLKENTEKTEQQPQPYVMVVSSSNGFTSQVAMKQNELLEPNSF
Chain of ETV5 (P41161 whole entry): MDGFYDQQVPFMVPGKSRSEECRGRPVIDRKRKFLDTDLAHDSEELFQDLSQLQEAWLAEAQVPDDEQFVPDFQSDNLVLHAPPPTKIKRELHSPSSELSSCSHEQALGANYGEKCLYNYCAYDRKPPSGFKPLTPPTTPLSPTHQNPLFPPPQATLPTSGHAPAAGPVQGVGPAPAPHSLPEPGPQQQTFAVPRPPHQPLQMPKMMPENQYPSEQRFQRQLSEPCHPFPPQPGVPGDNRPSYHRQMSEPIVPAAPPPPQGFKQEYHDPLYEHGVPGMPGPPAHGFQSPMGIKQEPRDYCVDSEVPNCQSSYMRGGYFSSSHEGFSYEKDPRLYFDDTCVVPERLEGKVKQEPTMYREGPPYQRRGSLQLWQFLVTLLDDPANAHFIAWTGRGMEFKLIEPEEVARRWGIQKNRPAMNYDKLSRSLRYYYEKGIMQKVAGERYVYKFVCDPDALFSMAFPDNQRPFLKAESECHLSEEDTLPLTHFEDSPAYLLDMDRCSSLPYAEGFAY
Chain of ETV1 (P50549 whole entry): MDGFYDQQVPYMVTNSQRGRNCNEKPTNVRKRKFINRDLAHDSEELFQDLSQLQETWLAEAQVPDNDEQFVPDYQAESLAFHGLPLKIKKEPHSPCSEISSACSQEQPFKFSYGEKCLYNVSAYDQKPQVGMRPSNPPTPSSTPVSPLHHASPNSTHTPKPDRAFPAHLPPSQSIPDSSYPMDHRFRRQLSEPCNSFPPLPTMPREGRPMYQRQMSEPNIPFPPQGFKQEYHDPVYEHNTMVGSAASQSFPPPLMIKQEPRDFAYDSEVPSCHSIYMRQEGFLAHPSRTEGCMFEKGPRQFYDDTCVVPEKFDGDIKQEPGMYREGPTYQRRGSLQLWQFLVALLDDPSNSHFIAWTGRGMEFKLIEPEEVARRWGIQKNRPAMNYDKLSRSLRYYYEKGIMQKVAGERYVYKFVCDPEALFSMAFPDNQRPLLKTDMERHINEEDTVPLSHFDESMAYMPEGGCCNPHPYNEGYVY
Chain of ELF4 (Q99607 whole entry): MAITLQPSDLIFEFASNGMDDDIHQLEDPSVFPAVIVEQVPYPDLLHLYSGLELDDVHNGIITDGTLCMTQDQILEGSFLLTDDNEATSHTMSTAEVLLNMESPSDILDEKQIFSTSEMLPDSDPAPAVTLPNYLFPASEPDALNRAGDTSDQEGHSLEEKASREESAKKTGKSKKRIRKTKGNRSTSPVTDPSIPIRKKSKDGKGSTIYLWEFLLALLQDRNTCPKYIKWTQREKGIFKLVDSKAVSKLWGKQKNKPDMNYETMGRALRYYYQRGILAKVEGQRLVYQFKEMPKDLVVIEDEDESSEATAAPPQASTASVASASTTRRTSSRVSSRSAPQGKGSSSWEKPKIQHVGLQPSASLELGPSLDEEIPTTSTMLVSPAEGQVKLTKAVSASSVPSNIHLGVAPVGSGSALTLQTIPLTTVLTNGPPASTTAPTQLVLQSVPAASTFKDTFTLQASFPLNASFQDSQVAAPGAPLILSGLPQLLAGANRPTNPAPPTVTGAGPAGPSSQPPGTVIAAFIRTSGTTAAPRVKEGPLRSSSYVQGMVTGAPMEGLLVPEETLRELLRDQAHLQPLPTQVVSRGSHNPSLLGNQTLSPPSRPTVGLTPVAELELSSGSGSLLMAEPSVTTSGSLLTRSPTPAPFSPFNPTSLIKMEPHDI
Chain of SPIB (Q01892 whole entry): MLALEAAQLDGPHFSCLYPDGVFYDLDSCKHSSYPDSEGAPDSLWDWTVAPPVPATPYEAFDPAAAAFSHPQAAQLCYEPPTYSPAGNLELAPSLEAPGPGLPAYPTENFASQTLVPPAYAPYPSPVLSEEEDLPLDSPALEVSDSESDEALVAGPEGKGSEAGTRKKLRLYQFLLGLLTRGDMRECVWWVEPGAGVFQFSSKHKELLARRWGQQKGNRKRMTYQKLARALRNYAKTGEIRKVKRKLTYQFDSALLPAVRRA
Chain of HSF1 (Q00613 whole entry): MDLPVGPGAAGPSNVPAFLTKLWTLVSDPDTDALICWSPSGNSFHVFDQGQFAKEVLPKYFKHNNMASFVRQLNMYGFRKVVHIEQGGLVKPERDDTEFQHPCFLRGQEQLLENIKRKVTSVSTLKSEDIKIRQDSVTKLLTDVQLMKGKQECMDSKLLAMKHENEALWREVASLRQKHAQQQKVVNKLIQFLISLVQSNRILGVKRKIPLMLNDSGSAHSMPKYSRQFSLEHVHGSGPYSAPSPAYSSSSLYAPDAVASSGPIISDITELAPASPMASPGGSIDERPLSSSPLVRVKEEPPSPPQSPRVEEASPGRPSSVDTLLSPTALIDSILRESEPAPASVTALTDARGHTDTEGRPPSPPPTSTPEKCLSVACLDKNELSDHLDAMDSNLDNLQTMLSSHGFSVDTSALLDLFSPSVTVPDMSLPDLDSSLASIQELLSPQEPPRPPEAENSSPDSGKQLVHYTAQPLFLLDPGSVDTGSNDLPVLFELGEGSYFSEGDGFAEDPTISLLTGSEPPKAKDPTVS
Chain of CRX (O43186 whole entry): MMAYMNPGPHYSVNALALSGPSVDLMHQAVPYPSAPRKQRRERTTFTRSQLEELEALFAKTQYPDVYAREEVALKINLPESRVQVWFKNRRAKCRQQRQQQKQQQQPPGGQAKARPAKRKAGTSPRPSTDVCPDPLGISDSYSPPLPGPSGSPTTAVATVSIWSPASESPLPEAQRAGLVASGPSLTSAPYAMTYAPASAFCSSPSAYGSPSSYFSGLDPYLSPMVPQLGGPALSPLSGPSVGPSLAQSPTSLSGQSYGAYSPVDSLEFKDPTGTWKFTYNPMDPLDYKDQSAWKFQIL

CTCCGC was tested, and the binding signal [1] was 1.51 fold enrichment (6-mer frequency, TF over GST control), the binding signal [2] was 1.63 fold enrichment (6-mer frequency, TF over GST control) and the binding signal [3] was 1.58 fold enrichment (6-mer frequency, TF over GST control). The binding signal [4] was 1.38 fold enrichment (6-mer frequency, TF over GST control), the binding signal [5] was 1.56 fold enrichment (6-mer frequency, TF over GST control) and the binding signal [6] was 1.37 fold enrichment (6-mer frequency, TF over GST control). For the same sequence, the binding signal [7] was 1.56 fold enrichment (6-mer frequency, TF over GST control), the binding signal [8] was 1.37 fold enrichment (6-mer frequency, TF over GST control) and the binding signal [9] was 1.5 fold enrichment (6-mer frequency, TF over GST control). For the same sequence, the binding signal [10] was 1.43 fold enrichment (6-mer frequency, TF over GST control), the binding signal [11] was 1.52 fold enrichment (6-mer frequency, TF over GST control) and the binding signal [12] was 1.15 fold enrichment (6-mer frequency, TF over GST control). For the same sequence, the binding signal [13] was 1.51 fold enrichment (6-mer frequency, TF over GST control), the binding signal [14] was 1.67 fold enrichment (6-mer frequency, TF over GST control) and the binding signal [15] was 1.39 fold enrichment (6-mer frequency, TF over GST control). The binding signal [16] was 1.57 fold enrichment (6-mer frequency, TF over GST control), the binding signal [17] was 1.38 fold enrichment (6-mer frequency, TF over GST control) and the binding signal [18] was 1.3 fold enrichment (6-mer frequency, TF over GST control). The binding signal [19] was 1.56 fold enrichment (6-mer frequency, TF over GST control).
